G9a block: inhibitors of human histone lysine methyltransferase G9a; G9a H3K9 monomethylation, AlphaScreen, 2 h; Potency, µM (series often up to 102 µM), actives largely listed as inhibitors; 8.8% of 350,000 active; AID 504332; further: nearly all actives have a fitted effect of over 75% in size
Target sequence (Q96KQ7 913-1193 limits assumed): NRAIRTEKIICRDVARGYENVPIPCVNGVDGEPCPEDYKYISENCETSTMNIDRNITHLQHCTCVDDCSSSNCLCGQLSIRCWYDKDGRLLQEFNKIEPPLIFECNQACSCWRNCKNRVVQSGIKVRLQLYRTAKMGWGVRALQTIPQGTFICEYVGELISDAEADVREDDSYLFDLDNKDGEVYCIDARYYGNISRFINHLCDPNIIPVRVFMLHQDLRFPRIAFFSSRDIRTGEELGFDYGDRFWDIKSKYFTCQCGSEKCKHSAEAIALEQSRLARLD
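Methyltransferase reactions run at room temperature for 2 h (20 nM enzyme, 500 nM biotin-H3K9 peptide, 20 uM SAM) after a 15 min compound preincubation; product detected by AlphaScreen beads and anti-H3K9me1 antibody.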
Tau fibril FP: blocks human tau fibril formation measured by polarization. K18 P301L tau heparin fibrillization, Alexa594 FP, 6 h. Potency, µM (series often up to 57.7 µM), usual class: inhibitors. 0.39% of 280,000 active; further: nearly all actives have a fitted effect of over 55% in size
Target sequence (P10636 561-689 P618L limits assumed): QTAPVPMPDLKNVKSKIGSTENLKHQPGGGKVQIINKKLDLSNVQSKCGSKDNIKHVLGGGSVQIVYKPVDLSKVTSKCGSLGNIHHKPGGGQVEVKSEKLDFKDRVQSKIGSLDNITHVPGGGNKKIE
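FP of Alexa 594-tau after heparin (20 uM) induction. Substrate: human K18 P301L, 15 uM unlabeled, 0.24 uM labeled. Buffer 100 mM sodium acetate pH 7. 6 hr, 37 C.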
Tau fluor counter: counter-screen for tau fibril formation inhibitors; tau K18 P301L Alexa594 fluorescence, heparin fibrillization; 0.93% of 280,000 active; AID 1463; Potency, µM (doses to about 57.7 µM); further: nearly all actives have a fitted effect of over 55% in size
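Human K18 P301L tau (15 uM unlabeled plus 0.24 uM Alexa 594-labeled, final) in 100 mM sodium acetate pH 7 was mixed with compound and 20 uM heparin and incubated 6 hr at 37 C.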
Sfp PPTase inh: blocks B. subtilis Sfp PPTase activity. Biochemical Sfp PPTase activity, qHTS. Potency, µM, most hits filed as inhibitors. 3.5% of 310,000 active;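 further: the enzyme is Sfp with the accession as filed and its product quenches rhodamine fluorescence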
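Fluorescence-quenching assay: 15 nM Sfp-PPTase preincubated 15 min at room temperature with compound, then 5 uM rhodamine-CoA and 12.5 uM BHQ-2-labelled YbbR peptide added. Fluorescence (ex 525/em 598 nm) read at start and after 30 min; difference gives rate.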
Tau fibril ThT: inhibitors of human tau fibril formation, thioflavin T binding | recombinant tau K18 P301L, heparin-induced fibrillization, ThT fluorescence | Potency, µM (doses to about 57.4 µM), actives largely listed as inhibitors | 2.1% of 270,000 active | P10636; further: nearly all actives have a fitted effect of over 55% in size
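Using a mix of unlabeled (15 uM) and Alexa 594-labeled (0.24 uM) tau K18 P301L, heparin-triggered fibrillization over 6 hr at 37 C was scored by ThT fluorescence.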
FBPA coupling cs: inhibits coupling enzyme system, counter-screen for aldolase hits | activity change, negative = inhibition, % at 58.2 µM, hits read low | AID 2472 | 0.67% of 290,000 active | coupling enzyme system counterscreen, AmpLite Red fluorescence; in the data active means activity change below about -30%
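Counterscreen of the coupled detection system alone, without aldolase: glyceraldehyde-3-phosphate coupling enzymes plus AmpLite Red readout. Compounds at 57.5 uM final, 10 min RT preincubation, 20 min RT reaction, fluorescence 525/598 nm.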
Hits are given with their value; . = inactive; ? = inconclusive; / = not tested or not shown; [ ] = remark or other dose. Most compounds without a hit are left out; they make up all but 11% or so of the library. Unless noted, the call rests on the fitted dose curve; in most records, active means well fitted curve in the direction sought with a large enough effect; inconclusive means small, poorly fitted or top-dose-only effect, or another doubt; inactive means no such curve, though single readings can be large; an effect the other way counts as inactive or inconclusive.

SMILES	G9a block	Tau fibril FP	Tau fluor counter	Sfp PPTase inh	Tau fibril ThT	FBPA coupling cs
O=C(COC(=O)CNC(=O)c1ccccc1)Nc1nnc(-c2ccccc2)o1	44.7µM	/	/	/	/	/
CC(C)(C)C1CCc2c(sc(N)c2C(N)=O)C1 (stereo unspecified)	3.98µM	?	.	50.1µM	?	.
Fc1ccc([C@@H]2CCNC[C@H]2COc2ccc3c(c2)OCO3)cc1	24µM	.	.	.	.	.
COc1ccc(C(=O)CN2CCN(c3ccc(F)cc3)CC2)cc1OC	40µM	.	.	.	?	.
CN(Cc1ccco1)C(=O)c1c[nH]c2ccc(S(=O)(=O)Nc3ccc4c(c3)OCCO4)cc2c1=O	89µM	.	.	.	.	.
COc1ccc(/C=C2\N=C(C(C)(C)C)OC2=O)c(OC)c1	.	/	/	.	/	.
CCN(CC)CCN1C(=O)C(=O)/C(=C(/O)c2cnn(-c3ccccc3)c2C)C1c1cccnc1 (stereo unspecified)	.[12.7 µM]	.	.	.	.	.
O=C(Cc1ccc(S(=O)(=O)N2CCOCC2)s1)Nc1ccc(S(=O)(=O)N2CCCCC2)cc1	45µM	/	/	/	/	/
CSc1ccccc1OCc1cc(C(=O)N2CCSCC2)no1	?	/	/	.	/	/
COc1ccccc1C(=O)Nc1nc(-c2ccc3c(c2)OCCO3)cs1	.	.	?	.	.	.
COc1ccccc1Nc1nc(-c2c(C)nc3ncccn23)cs1	?	.	?	?	?	.
COc1cccc(CNCc2ccccc2Br)c1OC	.[0.501 µM]	/	/	.	/	.
CSc1ccc(CN(C)C(=O)c2cc(Cl)c3c(c2)OCCO3)cc1	56.2µM	/	/	.	/	.
CCOc1ccc(NC(=S)NN(C)C(=S)Nc2ccc(OCC)cc2)cc1	.	.	17.8µM[quencher]	.	?	.
CC1(N(O)C=C2C=CC(=O)C=C2)CCCCC1=O (stereo unspecified)	/	.	.	.	.	.
Nc1nnc(-c2ccco2)s1	.[2.33 µM]	.	.	5.01µM	.	.
CCOC(=O)C1=C(C(F)(F)F)Nc2ncnn2C1c1cccc(OC)c1OC (stereo unspecified)	.	.	.	.	.	.
Cc1cc(NC(=O)CCCN2C(=O)/C(=C\c3cccs3)SC2=S)no1	.	.	.	.	.	.
COc1ccc(C#Cc2ccc3c(=O)c4ccccc4n(C)c3c2)cc1	?	/	/	.	/	.
Cc1ccc(/C=C2\C(=O)NC(=O)N2C)o1	35µM	/	/	40µM	/	.
O=C(NC1(C(F)(F)F)NC(=O)N(Cc2ccccc2)C1=O)c1cccnc1 (stereo unspecified)	.	.	.	.	.	.
Cc1nn(-c2ccccc2)c2c1cc1c(=O)[nH]c(=O)nc-1n2-c1cccc(C(F)(F)F)c1	.	.	.	/	.	/
Cc1ccc(S(=O)(=O)CC(=O)Nc2nnc(C(C)(C)C)s2)cc1	22µM	/	/	?	/	.
O=C(O)Cc1sc(-c2ccccc2Cl)nc1-c1ccccc1	.	.	.	.	.	.
CCOc1ccc(S(=O)(=O)NCCc2csc(-c3ccc(Cl)cc3)n2)cc1	.	.	?	/	.	/
SMILES	G9a block	Tau fibril FP	Tau fluor counter	Sfp PPTase inh	Tau fibril ThT	FBPA coupling cs
Cc1nc(C)c(C(=O)Nc2ncc([N+](=O)[O-])s2)o1	10µM	?	.	.	25µM	.
Cc1c(Cl)cccc1NC(=S)N(CCN(C)C)C(C)c1ccco1 (stereo unspecified)	?	.	.	.	.	.
Cc1ccc(S(=O)(=O)N2CCCC2)cc1C(=O)O	?	.	.	.	.	.
O=C1CC(C(=O)Nc2cc(Cl)ccc2Cl)n2ncnc2N1 (stereo unspecified)	10µM	.	.	.	.	.
Cc1ccn2c(=O)cc(C)nc2c1	.	.	.	.	.	.
Cc1ccc(C)c(N2CCN(S(=O)(=O)c3c(C(=O)N4CCCCC4)c(C)n(C)c3C)CC2)c1	79µM	/	/	.	/	/
COc1ccc(-c2n[nH]c(=S)n2-c2ccccc2C)cc1	4.47µM	/	/	?	/	.
Cc1ccc(NC(=O)CN2C(=O)c3ccccc3C2=O)c(C)c1	?	/	/	.	/	.
CCOc1ccccc1NC(=O)N1CCC(NC(=O)c2cccc(C)c2)CC1	32µM	.	.	.	.	.
COc1ccccc1C1CC(c2cccs2)=Nc2ccccc2S1 (stereo unspecified)	.[12.7 µM]	.	.	50µM	?	.
Cc1cccc(/C=C/C(=O)c2ccc(NC3=NCCCS3)cc2)c1	?	.	.	.	?	.
CCN(CC)c1ccc(NC(=O)c2ccccc2Br)cc1S(=O)(=O)Nc1ccccc1OC	1.3µM	?	.	3.2µM	25µM	.
Cc1nc(SCc2ccc(O)c([N+](=O)[O-])c2)n[nH]1	6.3µM	.	.	?	.	.
COC(=O)c1[nH]c2ccc(Cl)cc2c1NC(=O)CN1CCc2cc(OC)c(OC)cc2C1	?	.	17.8µM[quencher]	.	?	.
O=[N+]([O-])C1=CC=C2C(=NC3(CCCCC3)N2O)C1=NC1CCCCC1	/	.	.	.	?	.
CC(C)C(=O)Nc1ccc(N2CCCC2)cc1	?	.	.	79.4µM	?	-32.0
CCOC(=O)C1=C(COC(=O)c2c(OC)cccc2OC)NC(=O)NC1C (stereo unspecified)	.	/	/	/	/	/
COc1cc(NC(=O)Cn2nc(C(F)(F)F)c3c2CCC3)cc(OC)c1OC	.	.	.	/	.	/
CCOc1ccc(NS(=O)(=O)c2ccc3[nH]cc(C(=O)NC4CCCC4)c(=O)c3c2)cc1	?	25.1µM	?	/	.	/
CC(C)OC(=O)Cn1nc(C(c2ccccc2)c2ccccc2)oc1=O	.	/	/	.	/	.
O=C(NCCNC1CCCCC1)c1ccco1	45µM	/	/	.	/	.
Cc1ccc(CC(=O)N(C)CC(=O)Nc2ccc(N3CCOCC3)cc2)cc1C	14µM	/	/	/	/	/
Cc1onc(-c2c(F)cccc2Cl)c1C(=O)Nc1sc2c(c1C(N)=O)CCC2	50.1µM	.	?	.	.	.
COc1ccc(C2=C(C)C(=NCCCN3CCN(c4cc(C)ccc4C)CC3)NS2(=O)=O)cc1	.	?	.	/	.	/
COc1ccccc1CNC(=O)c1sc2nc3n(c(=O)c2c1C)CCC3	.	.	.	/	?	/
COc1ccc(N2C(=O)CC(Sc3nc(C)cc(C)c3C#N)C2=O)cc1 (stereo unspecified)	?	.	.	.	.	.
Cc1ccc(Cn2c(CN3CCN(c4cccc(Cl)c4)CC3)nc3c2c(=O)n(C)c(=O)n3C)cc1	?	.	.	/	.	/
CN(C)c1ccc(-c2nc(-c3cc4cc(Cl)ccc4oc3=O)cs2)cc1	.	.	.	/	.	/
CC1CCCN(CCCN2C(=O)C3C(C(=O)Nc4ccc(Cl)cc4)C4C=CC3(O4)C2C(=O)NC2CCCCC2)C1 (stereo unspecified)	45µM	/	/	.	/	.
